# From PubChem BioAssay (NCATS)
# “And” between values parts separate entries of the source, which are not always exact repeats. Equal values may be shown once. Records with an inconclusive call do not appear. Entries that show only a call come without a potency. The source holds several records for some structures; these can differ, active in one and inactive in another. The source made the active and inactive calls. Unless noted, calls come from the whole dose curve; as a rule, active = well fitted curve in the direction sought with a large enough effect; inconclusive = small, poorly fitted or top-dose-only effect, or another doubt; inactive = no such curve, though single readings can be large; an effect the other way counts as inactive or inconclusive.
# What was measured:
# [1] = biological target: Guanine nucleotide-binding protein G(i) subunit alpha-1 (Homo sapiens) (UniProt P63096); assay: qHTS Assay for Inhibitors of RGS12 GoLoco Motif Activity (Green Fluorophore) (AID 879);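 note: negative values mean loss of peptide binding seen as reduced polarization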
# Guanine nucleotide-binding protein G(i) subunit alpha-1 (Homo sapiens), sequence (P63096 whole entry, looked up): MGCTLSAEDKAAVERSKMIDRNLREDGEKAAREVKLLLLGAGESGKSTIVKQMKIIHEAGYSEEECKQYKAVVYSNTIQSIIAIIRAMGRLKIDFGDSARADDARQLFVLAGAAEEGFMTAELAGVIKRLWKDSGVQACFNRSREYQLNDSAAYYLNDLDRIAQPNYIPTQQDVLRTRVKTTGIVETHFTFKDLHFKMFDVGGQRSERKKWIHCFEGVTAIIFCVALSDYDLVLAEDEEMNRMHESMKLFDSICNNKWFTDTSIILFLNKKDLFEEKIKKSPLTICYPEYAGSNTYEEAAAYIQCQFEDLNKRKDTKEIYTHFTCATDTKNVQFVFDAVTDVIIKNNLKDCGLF
# How it was run: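 A drop in FITC polarization marked displacement of the FITC-tagged RGS12 GoLoco peptide (10 nM) from Gαi1 (50 nM). Compounds were incubated 10 min at room temperature in Tris pH 7.5 buffer containing 150 mM NaCl, 0.1 mM GDP and 0.05% NP40; unlabeled peptide titration served as control.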
# [2] = biological target: Cytochrome P450 2C9 (Homo sapiens) (UniProt P11712); assay: qHTS Assay for Inhibitors and Substrates of Cytochrome P450 2C9 (AID 883); note: nearly all actives have a fitted effect of over 60% in size; note: potency is the fitted concentration of half-maximal effect
# Cytochrome P450 2C9 (Homo sapiens), sequence (P11712 whole entry, looked up): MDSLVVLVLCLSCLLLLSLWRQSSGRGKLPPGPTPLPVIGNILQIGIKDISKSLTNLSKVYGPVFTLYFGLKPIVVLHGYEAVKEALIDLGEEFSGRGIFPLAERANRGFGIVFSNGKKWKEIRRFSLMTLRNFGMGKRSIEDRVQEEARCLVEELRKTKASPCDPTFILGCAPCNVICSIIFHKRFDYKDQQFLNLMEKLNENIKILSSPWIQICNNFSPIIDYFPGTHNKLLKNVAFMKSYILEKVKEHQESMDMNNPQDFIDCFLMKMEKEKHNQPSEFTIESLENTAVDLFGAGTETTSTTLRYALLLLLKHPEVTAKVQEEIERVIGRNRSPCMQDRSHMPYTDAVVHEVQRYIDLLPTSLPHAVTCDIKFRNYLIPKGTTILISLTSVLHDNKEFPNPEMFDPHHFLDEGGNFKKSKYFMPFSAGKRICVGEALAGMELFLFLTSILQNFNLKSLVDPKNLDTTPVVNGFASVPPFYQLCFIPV
# How it was run: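 A luminogenic readout tracked human CYP2C9 (10nM) converting deoxyluciferin (100uM, at KM) in 25mM KPO4 during 60 min at 37C with regenerated NADPH. Values normalized to 57uM sulphaphenazole as complete inhibition.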
# [3] = biological target: Cytochrome P450 3A4 (Homo sapiens) (UniProt P08684); assay: qHTS Assay for Inhibitors and Substrates of Cytochrome P450 3A4 (AID 884); note: nearly all actives have a fitted effect of over 50% in size; note: potency is the fitted concentration of half-maximal effect
# Cytochrome P450 3A4 (Homo sapiens), sequence (P08684 whole entry, looked up): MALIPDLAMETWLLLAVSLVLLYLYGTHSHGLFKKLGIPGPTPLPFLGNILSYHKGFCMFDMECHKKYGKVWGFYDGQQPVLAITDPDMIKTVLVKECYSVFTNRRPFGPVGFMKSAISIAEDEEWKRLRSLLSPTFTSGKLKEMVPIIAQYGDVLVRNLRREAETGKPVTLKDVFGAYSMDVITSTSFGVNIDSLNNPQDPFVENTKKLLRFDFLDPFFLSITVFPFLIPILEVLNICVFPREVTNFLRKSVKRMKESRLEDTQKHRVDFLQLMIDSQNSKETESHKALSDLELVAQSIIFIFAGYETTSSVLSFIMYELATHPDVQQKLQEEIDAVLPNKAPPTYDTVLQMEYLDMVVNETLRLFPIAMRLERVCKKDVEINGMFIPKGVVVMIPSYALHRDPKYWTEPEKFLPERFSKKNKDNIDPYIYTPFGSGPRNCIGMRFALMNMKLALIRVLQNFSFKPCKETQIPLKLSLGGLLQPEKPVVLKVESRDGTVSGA
# How it was run: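 Luminescent readout of luciferin produced by CYP3A4 (20 nM) dealkylation of Luciferin-PPXE, 25 uM (its KM). NADPH-driven reaction ran 60 min at RT after 10 min compound preincubation; data scaled to 57 uM ketoconazole as 100% inhibition.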
# [4] = biological target: Cytochrome P450 2D6 (Homo sapiens) (UniProt P10635); assay: qHTS Assay for Inhibitors and Substrates of Cytochrome P450 2D6 (AID 891); note: nearly all actives have a fitted effect of over 60% in size; note: potency is the fitted concentration of half-maximal effect
# Cytochrome P450 2D6 (Homo sapiens), sequence (P10635 whole entry, looked up): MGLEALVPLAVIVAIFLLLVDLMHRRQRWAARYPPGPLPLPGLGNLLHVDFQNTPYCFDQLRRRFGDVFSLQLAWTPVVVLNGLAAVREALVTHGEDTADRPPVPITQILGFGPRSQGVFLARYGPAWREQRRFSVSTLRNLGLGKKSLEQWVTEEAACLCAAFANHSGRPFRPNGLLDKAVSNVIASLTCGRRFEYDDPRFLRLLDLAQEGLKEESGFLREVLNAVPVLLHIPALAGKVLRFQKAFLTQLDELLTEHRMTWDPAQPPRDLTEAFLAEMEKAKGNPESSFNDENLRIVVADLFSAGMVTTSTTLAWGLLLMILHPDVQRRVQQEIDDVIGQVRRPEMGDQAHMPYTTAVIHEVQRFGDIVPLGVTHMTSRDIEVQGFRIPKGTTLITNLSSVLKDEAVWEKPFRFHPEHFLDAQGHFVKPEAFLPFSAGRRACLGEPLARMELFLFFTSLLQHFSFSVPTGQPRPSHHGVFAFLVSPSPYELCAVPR
# How it was run: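 Luminescent read-out of luciferin formed by 5 nM human CYP2D6 demethylating 30 uM Luciferin-ME EGE (Km level) over 60 min at room temperature after NADPH regeneration addition. Data normalized to full inhibition by 1.43 uM quinidine.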
# [5] = biological target: Cytochrome P450 2C19 (Homo sapiens) (UniProt P33261); assay: qHTS Assay for Inhibitors and Substrates of Cytochrome P450 2C19 (AID 899); note: nearly all actives have a fitted effect of over 60% in size; note: potency is the fitted concentration of half-maximal effect
# Cytochrome P450 2C19 (Homo sapiens), sequence (P33261 whole entry, looked up): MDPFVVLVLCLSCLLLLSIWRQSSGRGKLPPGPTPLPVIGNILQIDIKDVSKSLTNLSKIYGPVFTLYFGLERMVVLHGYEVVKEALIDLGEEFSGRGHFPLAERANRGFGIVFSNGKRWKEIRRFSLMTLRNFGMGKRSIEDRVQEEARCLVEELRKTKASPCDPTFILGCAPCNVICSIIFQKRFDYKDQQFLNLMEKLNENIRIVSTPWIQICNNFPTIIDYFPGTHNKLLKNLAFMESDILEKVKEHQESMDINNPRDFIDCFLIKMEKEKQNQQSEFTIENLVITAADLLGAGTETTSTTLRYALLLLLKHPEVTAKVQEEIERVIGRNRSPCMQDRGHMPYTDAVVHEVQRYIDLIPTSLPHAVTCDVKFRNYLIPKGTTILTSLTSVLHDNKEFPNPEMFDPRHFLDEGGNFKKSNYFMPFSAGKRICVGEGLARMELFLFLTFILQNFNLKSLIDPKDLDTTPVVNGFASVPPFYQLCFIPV
# How it was run: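 NADPH-dependent conversion of Luciferin-H EGE (10uM, at KM) by 5nM enzyme in 50mM KPO4, 60 min at 37C following 10 min compound preincubation. Stopped with luciferin detection buffer; luminescence read after 20 min.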
# [6] = qHTS Assay for Identification of Small Molecule Agonists for Thrombopoietin (TPO) Signaling Pathway (AID 917); note: potency is the fitted concentration of half-maximal effect
# How it was run: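 First, Ba/F3 cells with human TPO receptor were held overnight without IL-3. Next, compounds and TPO (26 pM final) were added. After 24 hrs at 37 C, luciferase detection reagent was added and luminescence measured following 10 min at room temperature.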
# [7] = biological target: Cytochrome P450 3A4 (Homo sapiens) (UniProt P08684); assay: qHTS Assay for Activators of Cytochrome P450 3A4 (AID 885); note: nearly all actives have a fitted effect of over 65% in size
# How it was run: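 CYP3A4 activity: Luciferin-PPXE O-dealkylation, 25uM substrate, 200mM KPO4, RT throughout. Read-out is luciferase luminescence; higher values reflect activation.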
# [8] = qHTS Assay for Identification of Small Molecule Antagonists for NFkB Signaling Pathway (AID 895; active = well fitted inhibition curve with a large enough effect in the signal ratio, with a control signal flat, not every such curve was filed as active; the % refers to the signal ratio)
# How it was run: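 NFkB-bla ME-180 cervical carcinoma cells with beta-lactamase reporter under NFkB response element; compounds added, then TNF alpha at 10 pM final (EC50), 5 h at 37 C. LiveBLAzer substrate 2 h, room temperature; emission 460/530 nm at 405 nm excitation.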
# [9] = Cellular Toxicity (caspase-3) Jurkat (AID 655); settings: Jurkat caspase-3 activation, luminescence, DMSO = 0%, tamoxifen = 100%; at 92.2 µM (top of the series);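 note: cells exposed to compound for 16 h at 37 °C before reading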
# How it was run: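 Jurkat cells (5000/well) in complete medium were treated with compounds for 16 hr at 37 °C, then Caspase-Glo 3/7 luminescence was read after 20 min at room temperature. Data normalized to DMSO (basal) and 100 uM tamoxifen (100%); AC50 from Hill fit.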
# [10] = Cellular Toxicity (caspase-3) HUV-EC-C (AID 656)
# How it was run: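 HUV-EC-C endothelial cells, 1000/well, were pre-incubated 5 hr at 37°C, then exposed to compounds for 16 hr at 37°C. Caspase-Glo 3/7 luminescence was read after 20 min at room temperature. AC50 came from Hill fits, normalized to DMSO and 100 uM tamoxifen.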
# [11] = Cellular Toxicity (caspase-3) SHSY5Y (AID 657)
# How it was run: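 SH-SY5Y human neuroblastoma cells (1500/well) were treated with compounds for 16 h at 37 °C, then Caspase-Glo 3/7 luminescence was read after 1 h at room temperature. Data normalized to DMSO and 10 uM staurosporine; AC50 from Hill fits.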
# [12] = Cellular Toxicity (caspase-3) BJ (AID 658)
# How it was run: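 Plated BJ cells (1000/well) rested 5 hr, received compound for 16 hr at 37 °C, then Caspase-Glo 3/7 reagent for 1 hr at room temperature before luminescence reading.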
# [13] = Cellular Toxicity (caspase-3) MRC-5 (AID 659); settings: Potency: caspase-3 activation
# How it was run: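 Apoptosis readout in MRC-5 cells: luciferase light generated after caspase 3/7 cleaves a peptide-aminoluciferin substrate, measured post 16 hr compound incubation at 37 °C.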
# [14] = Cellular Toxicity (caspase-3) SK-N-SH (AID 661)
# How it was run: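 Luminescent Caspase-Glo 3/7 read-out after 16 hr compound exposure of SK-N-SH neuroblastoma cells at 37 °C. Signal increase normalized to DMSO (basal) and 10 uM staurosporine (100%); AC50 from Hill equation fits of qHTS concentration-response data.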
# [15] = Cellular Toxicity (caspase-3) Hek293 (AID 664); settings: HEK293 caspase-3 activation; caspase-3 activation: at 92.2 µM (top of the series), DMSO = 0%, 100 µM tamoxifen = 100%;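 note: cells exposed to compound for 16 h at 37 °C before readout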
# How it was run: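 Luminescent Caspase-Glo 3/7 readout (aminoluciferin release) in HEK293 cells after 16 h compound treatment, 37 °C. Normalization: DMSO = basal, 100 uM tamoxifen = 100% stimulation. Concentration-response fitted with standard Hill equation for AC50.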
# [16] = Cellular Toxicity (caspase-3) N2a (AID 665); settings: Potency: caspase-3 activation;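 note: compound exposure lasted 16 h at 37 °C before readout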
# How it was run: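 Luminescent Caspase-Glo 3/7 readout in N2a mouse neuroblastoma cells after 16 h compound exposure at 37 °C. Signal scaled to DMSO (basal) and 10 uM staurosporine (100%). Concentration-response fitted with Hill equation for AC50.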
# [17] = Cellular Toxicity (caspase-3) NIH 3T3 (AID 666)
# How it was run: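 NIH 3T3, 1000 cells/well, 5 hr settle then 16 hr compound at 37°C; Caspase-Glo 3/7, 20 min RT, luminescence. DMSO = basal, 100 uM tamoxifen = 100%. Hill-equation AC50, qHTS.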
# [18] = Cellular Toxicity (caspase-3) Renal Proximal Tubule (AID 667); settings: Potency: caspase-3 activation;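 note: cells exposed to compound for 16 hours at 37 °C before detection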
# How it was run: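 Primary rat proximal tubule cells, 1000/well, 5 h plating at 37 °C, then compound 16 h at 37 °C. Caspase-Glo 3/7 reagent, 1 h RT, luminescence. Normalized to DMSO (basal) and 10 uM staurosporine (100%); Hill-fit AC50.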
# [19] = Confirmation and Secondary Assay for Modulators of Hemoglobin Beta Chain Splicing at IVS2 654 locus (AID 910);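 note: per-well total GFP intensity by laser scanning cytometry after 2-day treatment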
# How it was run: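 HeLa cells stably carrying EGFP interrupted by mutant beta-globin IVS2-654 intron (CMV-driven) were treated with compound for 2 days at 37C; corrected splicing was scored as total peak GFP intensity per well (488 nm excitation, 500-520 nm emission).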
# [20] = qHTS Assay for Identification of Small Molecule Agonists for Hypoxia Response Element Signaling Pathway (AID 914; active = well fitted activation curve with a large enough effect in the signal ratio, with a control signal flat, not every such curve was filed as active; the % refers to the signal ratio); settings: ME-180 (cervical carcinoma) HRE-bla reporter, beta-lactamase ratio, CoCl2, 17 h; stronger effect = higher value
# How it was run: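 Positive modulation of EC50 CoCl2-induced hypoxia response element signaling is measured in ME-180 cells with a beta-lactamase reporter. Compounds are titrated, incubation runs 17 hours, and %Activity derives from the blue/green ratio.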
smiles,measurement,setting,value
CCN(CC)C(=O)c1ccc(O)c(OC)c1,outcome,[1],inactive
same,Potency,[2],inactive
same,Potency,[3],inactive
same,Potency,[4],inactive
same,Potency,[5],inactive
same,Potency,[6],inactive
COc1cccc(-c2cc(=O)c3ccccc3o2)c1N,outcome,[1],inactive
same,Potency,[3],7.94 µM (active)
same,outcome,[7],inactive
same,Potency,[8],inactive
same,Potency,[5],6.31 µM (active)
same,Potency,[6],0.398 µM (active)
O=c1c(-c2ccc(O)cc2)coc2cc(O)ccc12,caspase-3 activation,[9],-7.71% (inactive)
same,Potency,[10],inactive
same,outcome,[11],inactive
same,outcome,[12],inactive
same,Potency,[13],inactive
same,Potency,[14],inactive
same,Potency,[15],inactive
same,Potency,[16],inactive
same,outcome,[17],inactive
same,Potency,[18],inactive
same,outcome,[1],inactive
same,Potency,[2],inactive and 6.31 µM (active)
same,outcome,[7],inactive
same,Potency,[4],inactive
same,Potency,[5],inactive
same,outcome,[19],inactive
COc1ccc(Cc2nccc3cc(OC)c(OC)cc23)cc1OC,outcome,[1],inactive
O=C(O)c1cc(O)c2c(c1)C(=O)c1cccc(O)c1C2=O,caspase-3 activation,[9],-6.3% (inactive)
same,Potency,[10],inactive
same,outcome,[11],inactive
same,outcome,[12],inactive
same,Potency,[13],inactive
same,Potency,[14],inactive
same,Potency,[15],inactive
same,Potency,[16],inactive
same,outcome,[17],inactive
same,Potency,[18],inactive
same,Potency,[3],inactive
same,outcome,[7],inactive
CCCNC(=O)NS(=O)(=O)c1ccc(Cl)cc1,caspase-3 activation,[9],-0.0991% (inactive)
same,Potency,[10],inactive
same,outcome,[11],inactive
same,outcome,[12],inactive
same,Potency,[13],inactive
same,Potency,[14],inactive
same,Potency,[15],inactive
same,Potency,[16],inactive
same,outcome,[17],inactive
same,Potency,[18],inactive
same,outcome,[1],inactive
same,Potency,[2],inactive
same,Potency,[3],inactive
same,outcome,[7],inactive
same,Potency,[4],inactive
same,Potency,[5],inactive
same,outcome,[19],inactive
same,activation,[20],-1.93% (inactive) and -16.9% (inactive) and -21.4% (inactive)
same,Potency,[6],inactive
C[N+](C)(C)CCCCCC[N+](C)(C)C,outcome,[1],inactive
same,Potency,[2],inactive
same,Potency,[3],inactive
same,outcome,[19],inactive
same,Potency,[6],inactive
NCCS,outcome,[1],inactive
same,Potency,[3],inactive
same,Potency,[8],inactive
same,outcome,[19],inactive
same,Potency,[6],inactive
O=c1c(O)c(-c2ccc(O)cc2)oc2cc(O)cc(O)c12,caspase-3 activation,[9],1.17% (inactive)
same,Potency,[10],inactive
same,outcome,[11],inactive
same,outcome,[12],inactive
same,Potency,[13],inactive
same,Potency,[14],inactive
same,Potency,[15],inactive
same,Potency,[16],inactive
same,outcome,[17],inactive
same,Potency,[18],inactive
same,Potency,[2],15.8 µM (active)
same,outcome,[7],inactive
same,Potency,[4],15.8 µM (active)
